# Test results: the supplement of paper PMC8728848
# The full list was thinned out, with the strongest signals kept by preference.
# B1: SLR2P3F12 (Tachypleus tridentatus), TAL2_TACTR (protein)
# chain: MEKGTPPTHDSDNWMGRAKKIGNGGWNQFQFLFFDPNGYLYAVSKDKLYKASPPQSDTDNWIARATEIGSGGWSGFKSLFFHPNGYLYAVHGQRLYKALPPVSNQD
# What was measured:
# Assay in all cases: glycan array binding signal (z-score within array); higher = stronger binding
# Details in all cases: glycan notation: IUPAC condensed, linker removed
# [1] = target: Fuc(a1-2)Gal6S(b1-4)Glc6S
# Outline: (§1)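 Negative Z-scores can be read as non-binding. The Z-score is calculated within each array and then averaged across arrays of one protein sequence at different concentrations or buffers and across linkers. Arrays, 3228 in all, were curated from the Consortium for Functional Glycomics database and kept only where the protein sequence was available.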
# [2] = target: Fuc(a1-2)[Gal(a1-3)]Gal(b1-4)GlcNAc
# Outline: as §1
# [3] = target: Fuc(a1-2)[GalNAc(a1-3)]Gal(b1-3)GlcNAc
# Outline: as §1
# [4] = target: Fuc(a1-2)[GalNAc(a1-4)]Gal(b1-4)GlcNAc
# Outline: as §1
# [5] = target: Fuc(a1-3)GlcNAc
# Outline: as §1
# [6] = target: Fuc(a1-3)[Gal(b1-4)]GlcNAc(b1-2)Man(a1-6)[Gal(b1-4)GlcNAc(b1-2)Man(a1-3)]Man(b1-4)GlcNAc(b1-4)GlcNAc
# Outline: as §1
# [7] = target: Fuc(a1-4)GlcNAc
# Outline: as §1
# [8] = target: Gal(a1-3)[Gal(a1-4)]Gal(b1-4)GlcNAc
# Outline: as §1
# [9] = target: Gal(a1-4)Gal(b1-4)Glc
# Outline: as §1
# [10] = target: Gal(b1-4)GalNAc(a1-3)[Fuc(a1-2)]Gal(b1-4)GlcNAc
# Outline: as §1
# [11] = target: Gal(b1-4)Glc
# Outline: as §1
# [12] = target: Gal(b1-4)Glc6S
# Outline: as §1
# [13] = target: GlcNAc(a1-3)Gal(b1-4)GlcNAc
# Outline: as §1
# [14] = target: GlcNAc(a1-6)Gal(b1-4)GlcNAc
# Outline: as §1
# [15] = target: Neu5Ac(a2-3)Gal
# Outline: as §1
# [16] = target: Neu5Ac(a2-3)Gal(b1-4)[Fuc(a1-3)]GlcNAc(b1-3)Gal(b1-4)GlcNAc
# Outline: as §1
# [17] = target: Neu5Ac(a2-3)Gal(b1-4)[Fuc(a1-3)]GlcNAc(b1-6)[Gal(b1-3)]GalNAc
# Outline: as §1
# [18] = target: Neu5Ac(a2-3)GalNAc(b1-4)GlcNAc
# Outline: as §1
# [19] = target: Neu5Ac(a2-6)Gal(b1-4)Glc
# Outline: as §1
# [20] = target: Neu5Ac(a2-6)Gal(b1-4)GlcNAc
# Outline: as §1
# [21] = target: Neu5Ac(a2-6)Gal(b1-4)GlcNAc(b1-2)Man(a1-3)[Gal(b1-4)GlcNAc(b1-2)Man(a1-6)]Man(b1-4)GlcNAc(b1-4)GlcNAc
# Outline: as §1
# [22] = target: Neu5Ac(a2-6)Gal(b1-4)GlcNAc(b1-2)Man(a1-3)[GlcNAc(b1-2)Man(a1-6)]Man(b1-4)GlcNAc(b1-4)GlcNAc
# Outline: as §1
# [23] = target: Neu5Ac(a2-6)Gal(b1-4)GlcNAc(b1-2)Man(a1-3)[Neu5Ac(a2-6)Gal(b1-4)GlcNAc(b1-2)Man(a1-6)]Man(b1-4)GlcNAc(b1-4)GlcNAc
# Outline: as §1
# [24] = target: Neu5Ac(a2-6)Gal(b1-4)GlcNAc(b1-2)Man(a1-6)[GlcNAc(b1-2)Man(a1-3)]Man(b1-4)GlcNAc(b1-4)GlcNAc
# Outline: as §1
# [25] = target: Neu5Ac(a2-6)Gal(b1-4)GlcNAc6S
# Outline: as §1
binder,measurement,setting,value
B1,glycan array binding signal (z-score),[1],-0.343
same,glycan array binding signal (z-score),[2],-0.417
same,glycan array binding signal (z-score),[3],0.556
same,glycan array binding signal (z-score),[4],2.01
same,glycan array binding signal (z-score),[5],-0.301
same,glycan array binding signal (z-score),[6],0.218
same,glycan array binding signal (z-score),[7],1.42
same,glycan array binding signal (z-score),[8],0.143
same,glycan array binding signal (z-score),[9],-0.342
same,glycan array binding signal (z-score),[10],-0.208
same,glycan array binding signal (z-score),[11],2.75
same,glycan array binding signal (z-score),[12],-0.248
same,glycan array binding signal (z-score),[13],5.11
same,glycan array binding signal (z-score),[14],13.2
same,glycan array binding signal (z-score),[15],-0.415
same,glycan array binding signal (z-score),[16],-0.203
same,glycan array binding signal (z-score),[17],2.75
same,glycan array binding signal (z-score),[18],0.435
same,glycan array binding signal (z-score),[19],-0.125
same,glycan array binding signal (z-score),[20],-0.317
same,glycan array binding signal (z-score),[21],-0.422
same,glycan array binding signal (z-score),[22],-0.235
same,glycan array binding signal (z-score),[23],0.131
same,glycan array binding signal (z-score),[24],1.27
same,glycan array binding signal (z-score),[25],0.194
